Assay results reported in PubChem BioAssay (Tox21).
Records with an inconclusive call do not appear. The source made the active and inactive calls. Unless noted, calls come from the whole dose curve; as a rule, active = well fitted curve in the direction sought with a large enough effect in the repeat runs; inconclusive = weak or mixed curves; inactive = no such curve, though single readings can be large; an effect the other way counts as inactive or inconclusive.

What was measured:
[1] = qHTS assay to identify small molecule agonists of the androgen receptor (AR) signaling pathway in the presence of an antagonist - cell viability counter screen (AID 1259379); note: nearly all actives have a fitted effect of over 25% in size; note: potency is the fitted concentration of half-maximal effect
How it was run: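 A CellTiter-Fluor read-out measured viability of MDA-kb2 reporter cells (MMTV promoter with AR and GR response elements). Treatment: nilutamide 3.0uM final with compounds at 15 concentrations, 16 hr, 37C, 0% CO2.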

[2] = qHTS assay to identify small molecule antagonists of the estrogen receptor beta (ER-beta) signaling pathway - cell viability counter screen (AID 1259382); note: series mostly up to about 92 µM; nearly all actives have a fitted effect of over 55% in size
How it was run: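 Agonist-stimulated (1nM E2) ER-beta-UAS-bla HEK293T cells are incubated with library compounds for 16 hr at 37C. Cell viability is then assessed in the reporter-assay wells by adding CellTiter-Glo and reading luminescence after 30 min.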

[3] = qHTS assay to identify small molecule agonists or antagonists of the thyroid stimulating hormone receptor (TSHR) signaling pathway - wild type cell line counter screen (AID 1259384; calls by dose curve)
How it was run: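 Wild-type Hek293 cells, 800/well, 18 h at 37C, then compound with Ro20-1724 for 30 min RT. cAMP by HTRF (cAMP-d2/anti-cAMP cryptate), 1 h RT, fluorescence read. 15 concentrations, triplicates.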

[4] = molecular target: Thyrotropin receptor (Homo sapiens) (UniProt P16473); assay: qHTS assay to identify small molecule antagonists of the thyroid stimulating hormone receptor (TSHR) signaling pathway (AID 1259385; calls by dose curve; note: nearly all actives have a fitted effect of over 20% in size)
Chain of Thyrotropin receptor (Homo sapiens) (P16473 whole entry, looked up): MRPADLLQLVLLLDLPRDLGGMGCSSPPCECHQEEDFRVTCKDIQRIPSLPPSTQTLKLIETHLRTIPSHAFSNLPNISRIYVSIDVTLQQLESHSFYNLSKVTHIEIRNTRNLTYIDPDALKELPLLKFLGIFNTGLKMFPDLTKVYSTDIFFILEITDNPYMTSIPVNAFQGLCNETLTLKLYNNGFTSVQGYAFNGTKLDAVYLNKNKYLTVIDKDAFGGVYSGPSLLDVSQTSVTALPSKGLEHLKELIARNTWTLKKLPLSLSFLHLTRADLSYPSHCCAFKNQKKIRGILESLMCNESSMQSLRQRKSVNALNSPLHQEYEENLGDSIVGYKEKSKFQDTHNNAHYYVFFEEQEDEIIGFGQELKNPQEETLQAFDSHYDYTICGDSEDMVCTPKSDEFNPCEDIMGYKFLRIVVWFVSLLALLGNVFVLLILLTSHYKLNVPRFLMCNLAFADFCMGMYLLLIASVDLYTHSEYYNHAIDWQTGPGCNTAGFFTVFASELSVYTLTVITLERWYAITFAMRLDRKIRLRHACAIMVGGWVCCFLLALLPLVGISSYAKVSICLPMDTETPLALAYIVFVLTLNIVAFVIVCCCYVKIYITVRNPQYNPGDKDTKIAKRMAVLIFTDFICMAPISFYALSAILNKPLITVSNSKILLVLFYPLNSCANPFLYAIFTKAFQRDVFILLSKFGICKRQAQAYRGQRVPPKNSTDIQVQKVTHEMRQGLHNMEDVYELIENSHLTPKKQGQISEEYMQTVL
How it was run: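 TSHR-HEK293 cells (800/well) plated 18 h, then compounds with Ro20-1724 and TSH at 1.5 ng/mL final, 30 min at room temperature. cAMP quantified by HTRF (cAMP-d2/anti-cAMP-cryptate, 1 h); 15 concentrations in triplicate.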

[5] = qHTS assay to identify small molecule agonists of the estrogen receptor alpha (ER-alpha) signaling pathway in the presence of an antagonist - cell viability counter screen (AID 1259386);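 note: series mostly up to about 92 µM; cells exposed to compounds for 22 h at 37 °C before the viability read; nearly all actives have a fitted effect of over 30% in size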
How it was run: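 ICI-182,780 at 10.0nM final accompanies the compound titration (15 concentrations, 22hr, 37C) on VM7Luc4E2 cells. The CellTiter-Fluor fluorescence readout runs in the same wells as the luciferase assay.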

[6] = molecular target: Progesterone receptor (Homo sapiens) (UniProt P06401); assay: qHTS assay to identify small molecule agonists of the progesterone receptor (PR) signaling pathway (AID 1346784; calls by dose curve; note: nearly all actives have a fitted effect of over 30% in size)
Chain of Progesterone receptor (Homo sapiens) (P06401 whole entry, looked up): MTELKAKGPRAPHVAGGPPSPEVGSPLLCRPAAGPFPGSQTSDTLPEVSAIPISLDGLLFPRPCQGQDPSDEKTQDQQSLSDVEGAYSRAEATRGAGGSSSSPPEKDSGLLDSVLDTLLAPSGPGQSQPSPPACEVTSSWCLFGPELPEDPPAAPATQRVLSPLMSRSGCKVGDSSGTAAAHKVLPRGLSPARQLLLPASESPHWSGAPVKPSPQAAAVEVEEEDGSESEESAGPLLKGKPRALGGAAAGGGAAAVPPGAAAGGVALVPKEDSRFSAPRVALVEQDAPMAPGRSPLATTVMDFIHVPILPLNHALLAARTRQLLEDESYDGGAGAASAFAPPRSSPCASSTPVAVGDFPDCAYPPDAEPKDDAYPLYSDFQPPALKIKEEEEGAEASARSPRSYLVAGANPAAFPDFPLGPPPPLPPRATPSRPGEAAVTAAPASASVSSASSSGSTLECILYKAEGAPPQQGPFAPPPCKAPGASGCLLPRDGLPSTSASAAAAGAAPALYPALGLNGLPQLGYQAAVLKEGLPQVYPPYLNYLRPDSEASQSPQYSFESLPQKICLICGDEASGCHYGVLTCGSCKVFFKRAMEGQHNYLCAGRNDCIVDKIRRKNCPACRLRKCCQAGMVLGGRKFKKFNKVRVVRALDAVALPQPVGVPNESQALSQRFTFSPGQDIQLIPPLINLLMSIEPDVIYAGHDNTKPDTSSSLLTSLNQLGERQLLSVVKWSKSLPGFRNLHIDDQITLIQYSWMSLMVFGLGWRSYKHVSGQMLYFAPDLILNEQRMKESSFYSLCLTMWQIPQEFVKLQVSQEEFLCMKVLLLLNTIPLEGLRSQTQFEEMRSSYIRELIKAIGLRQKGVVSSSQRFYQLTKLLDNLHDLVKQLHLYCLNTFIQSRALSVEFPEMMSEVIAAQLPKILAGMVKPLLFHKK
How it was run: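 Beta-lactamase reporter read-out: after 16 hr compound treatment at 37C and a further 2 hr at room temperature with LiveBLAzer B/G FRET substrate, fluorescence was measured in PR-UAS-bla HEK 293T cells grown in 2% charcoal-stripped serum.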

[7] = molecular target: Progesterone receptor (Homo sapiens) (UniProt P06401); assay: qHTS assay to identify small molecule antagonists of the progesterone receptor (PR) signaling pathway (AID 1346795; active = well fitted inhibition curve with a large enough effect in the signal ratio in the repeat runs, not every such curve was filed as active; the % refers to the signal ratio; note: potency is the fitted concentration of half-maximal effect)
How it was run: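 Read-out is fluorescence from the LiveBLAzer B/G FRET substrate, cleaved by a UAS-controlled beta-lactamase in PR-UAS-bla HEK293T cells after 16 hr exposure to compound plus 1 nM promegestone (final), followed by 2 hr at room temperature.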

[8] = qHTS assay to identify small molecule agonists of the progesterone receptor (PR) signaling pathway - cell viability counter screen (AID 1346799; calls by dose curve; note: nearly all actives have a fitted effect of over 45% in size)
How it was run: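 Luminescence from CellTiter-Glo, added after the beta-lactamase FRET read in the same wells, gave cytotoxicity in PR-UAS-bla HEK293T cells treated with compounds for 16 hr at 37C.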

[9] = qHTS assay to identify small molecule antagonists of the TGF-beta/Smad signaling pathway - cell viability counter screen (AID 1346824); note: nearly all actives have a fitted effect of over 50% in size; note: potency is the fitted concentration of half-maximal effect
How it was run: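 SBE-bla HEK 293T cells, incubated overnight, then compound plus 0.25 ng/mL TGF-beta1 (stock added) for 5 hr at 37 C. Viability was read in the same wells by CellTiter-Glo luminescence after 30 min at room temperature.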

[10] = qHTS assay to identify small molecule agonists of the TGF-beta/Smad signaling pathway - cell viability counter screen (AID 1346829); note: top concentration of the series differs between compounds; nearly all actives have a fitted effect of over 45% in size
How it was run: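 Tox21 qHTS format: SBE-bla HEK 293T cells treated with DMSO-dissolved compounds for 5 hr; CellTiter-Glo luminescence after 30 min at room temperature.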

[11] = qHTS assay to identify small molecule agonists of the TGF-beta/Smad signaling pathway (AID 1346859; active = well fitted activation curve with a large enough effect in the signal ratio in the repeat runs, not every such curve was filed as active; the % refers to the signal ratio; note: series mostly up to about 77 µM)
How it was run: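 SBE-bla HEK 293T, 4,000 cells/well, plated o/n; cpd in DMSO, 5 hr, 37 C/5% CO2; B/G FRET substrate 2 hr RT; ex 405, em 460/530 nm.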

[12] = molecular target: Thyrotropin-releasing hormone receptor (Homo sapiens) (UniProt P34981); assay: qHTS assay to identify small molecule antagonists of the thyrotropin-releasing hormone receptor (TRHR) signaling pathway (AID 1346877; active = well fitted inhibition curve with a large enough effect in the repeat runs, not every such curve was filed as active; note: series mostly up to about 51 µM)
Chain of Thyrotropin-releasing hormone receptor (Homo sapiens) (P34981 whole entry, looked up): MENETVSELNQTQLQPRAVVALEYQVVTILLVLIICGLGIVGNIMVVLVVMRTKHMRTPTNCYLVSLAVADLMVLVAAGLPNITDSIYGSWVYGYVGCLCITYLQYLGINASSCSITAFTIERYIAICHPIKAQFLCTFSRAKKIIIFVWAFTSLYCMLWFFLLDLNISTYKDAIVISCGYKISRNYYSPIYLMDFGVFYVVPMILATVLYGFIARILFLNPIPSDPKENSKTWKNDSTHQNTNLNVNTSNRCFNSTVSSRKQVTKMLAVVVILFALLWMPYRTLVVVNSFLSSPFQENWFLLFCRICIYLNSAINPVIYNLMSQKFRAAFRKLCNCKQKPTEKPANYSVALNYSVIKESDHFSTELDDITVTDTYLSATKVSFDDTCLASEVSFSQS
How it was run: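 Screening used HEK293 cells engineered with TRHR, with a brief 5 min room-temperature compound exposure preceding addition of TRH to 1 nM. The read-out was kinetic calcium-dye fluorescence, concentration-response from 15 doses in triplicate.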

[13] = molecular target: Thyrotropin-releasing hormone receptor (Homo sapiens) (UniProt P34981); assay: qHTS assay to identify small molecule agonists of the thyrotropin-releasing hormone receptor (TRHR) signaling pathway (AID 1346891; calls by dose curve; note: series mostly up to about 58 µM)
How it was run: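 Intracellular calcium rise, read as fluorescence every second for 3 min, served as the agonist signal in dye-loaded HEK293 cells expressing TRHR; each compound ran at 15 concentrations in triplicate.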

[14] = molecular target: Estrogen receptor beta (Homo sapiens) (UniProt Q92731); assay: qHTS assay to identify small molecule antagonists of the estrogen receptor beta (ER-beta) signaling pathway (AID 1259378; active = well fitted inhibition curve with a large enough effect in the signal ratio in the repeat runs, not every such curve was filed as active; the % refers to the signal ratio)
Chain of Estrogen receptor beta (Homo sapiens) (Q92731 whole entry, looked up): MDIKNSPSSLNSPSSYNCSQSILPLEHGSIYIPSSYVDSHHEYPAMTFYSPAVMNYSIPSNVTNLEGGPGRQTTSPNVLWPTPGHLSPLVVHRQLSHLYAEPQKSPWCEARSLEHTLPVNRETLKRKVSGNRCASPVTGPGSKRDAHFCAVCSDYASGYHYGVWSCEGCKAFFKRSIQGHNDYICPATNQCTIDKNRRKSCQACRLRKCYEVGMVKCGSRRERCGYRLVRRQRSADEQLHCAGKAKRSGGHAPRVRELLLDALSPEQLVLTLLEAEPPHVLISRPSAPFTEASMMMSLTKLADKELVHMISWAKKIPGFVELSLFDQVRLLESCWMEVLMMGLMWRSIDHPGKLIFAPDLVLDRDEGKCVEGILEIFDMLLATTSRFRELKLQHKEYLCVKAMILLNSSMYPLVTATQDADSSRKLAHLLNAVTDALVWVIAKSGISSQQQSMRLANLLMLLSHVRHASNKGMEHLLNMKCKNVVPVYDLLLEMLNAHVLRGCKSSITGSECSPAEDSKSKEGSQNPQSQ
How it was run: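 ER-beta-UAS-bla HEK293T cells in 2% charcoal-stripped FBS medium treated with compound plus 1nM final 17-beta-estradiol for 16 hr at 37C. Beta-lactamase reporter read by FRET substrate fluorescence after 2 hours at room temperature.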

[15] = qHTS assay to identify small molecule antagonists of the progesterone receptor (PR) signaling pathway - cell viability counter screen (AID 1346798); note: nearly all actives have a fitted effect of over 50% in size; note: potency is the fitted concentration of half-maximal effect
How it was run: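 HEK293T PR-UAS-bla, 2% charcoal-stripped FBS; 4 hr pre-plate; cpd + R5020, 16 h 37C; LiveBLAzer read first; then CellTiter-Glo 30 min RT, luminescence.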

[16] = molecular target: Estrogen receptor (Homo sapiens) (UniProt P03372); assay: qHTS assay to identify small molecule agonists of the estrogen receptor alpha (ER-alpha) signaling pathway in the presence of an antagonist (AID 1259383; calls by dose curve; note: top concentration of the series differs between compounds; nearly all actives have a fitted effect of over 15% in size)
Chain of Estrogen receptor (Homo sapiens) (P03372 whole entry, looked up): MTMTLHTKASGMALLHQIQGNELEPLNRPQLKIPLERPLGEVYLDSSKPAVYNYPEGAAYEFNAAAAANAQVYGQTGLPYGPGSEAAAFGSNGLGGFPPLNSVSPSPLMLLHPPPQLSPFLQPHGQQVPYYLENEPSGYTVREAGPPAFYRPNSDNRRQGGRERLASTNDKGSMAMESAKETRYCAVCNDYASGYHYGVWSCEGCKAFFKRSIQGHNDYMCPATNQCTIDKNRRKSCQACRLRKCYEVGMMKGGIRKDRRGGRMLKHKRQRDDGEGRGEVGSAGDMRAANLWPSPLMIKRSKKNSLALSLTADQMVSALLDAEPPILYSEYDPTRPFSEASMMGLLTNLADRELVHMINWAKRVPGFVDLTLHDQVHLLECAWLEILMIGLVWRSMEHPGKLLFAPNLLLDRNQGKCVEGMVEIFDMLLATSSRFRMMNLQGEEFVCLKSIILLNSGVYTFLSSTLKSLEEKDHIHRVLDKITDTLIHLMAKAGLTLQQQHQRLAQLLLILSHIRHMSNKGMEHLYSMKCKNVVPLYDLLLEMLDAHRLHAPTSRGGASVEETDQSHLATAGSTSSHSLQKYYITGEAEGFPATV
How it was run: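 Using VM7Luc4E2 cells seeded 24hr before treatment, antagonist ICI-182,780 (10.0nM final) was added, followed by compounds at 15 concentrations. Plates incubated 22hr; ONE-Glo luminescence quantified reporter activity.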

[17] = qHTS assay to identify small molecule agonists of the estrogen receptor beta (ER-beta) signaling pathway - cell viability counter screen (AID 1259380); note: nearly all actives have a fitted effect of over 30% in size; note: potency is the fitted concentration of half-maximal effect
How it was run: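 Cells used were ER-beta-UAS-bla HEK293T in medium with 2% charcoal-stripped FBS. They were treated for 16 hr at 37C. Viability came from CellTiter-Glo luminescence.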

[18] = molecular target: Androgen receptor (Homo sapiens) (UniProt P10275); assay: qHTS assay to identify small molecule agonists of the androgen receptor (AR) signaling pathway in the presence of an antagonist (AID 1259381; calls by dose curve; note: nearly all actives have a fitted effect of over 15% in size)
Chain of Androgen receptor (Homo sapiens) (P10275 whole entry, looked up): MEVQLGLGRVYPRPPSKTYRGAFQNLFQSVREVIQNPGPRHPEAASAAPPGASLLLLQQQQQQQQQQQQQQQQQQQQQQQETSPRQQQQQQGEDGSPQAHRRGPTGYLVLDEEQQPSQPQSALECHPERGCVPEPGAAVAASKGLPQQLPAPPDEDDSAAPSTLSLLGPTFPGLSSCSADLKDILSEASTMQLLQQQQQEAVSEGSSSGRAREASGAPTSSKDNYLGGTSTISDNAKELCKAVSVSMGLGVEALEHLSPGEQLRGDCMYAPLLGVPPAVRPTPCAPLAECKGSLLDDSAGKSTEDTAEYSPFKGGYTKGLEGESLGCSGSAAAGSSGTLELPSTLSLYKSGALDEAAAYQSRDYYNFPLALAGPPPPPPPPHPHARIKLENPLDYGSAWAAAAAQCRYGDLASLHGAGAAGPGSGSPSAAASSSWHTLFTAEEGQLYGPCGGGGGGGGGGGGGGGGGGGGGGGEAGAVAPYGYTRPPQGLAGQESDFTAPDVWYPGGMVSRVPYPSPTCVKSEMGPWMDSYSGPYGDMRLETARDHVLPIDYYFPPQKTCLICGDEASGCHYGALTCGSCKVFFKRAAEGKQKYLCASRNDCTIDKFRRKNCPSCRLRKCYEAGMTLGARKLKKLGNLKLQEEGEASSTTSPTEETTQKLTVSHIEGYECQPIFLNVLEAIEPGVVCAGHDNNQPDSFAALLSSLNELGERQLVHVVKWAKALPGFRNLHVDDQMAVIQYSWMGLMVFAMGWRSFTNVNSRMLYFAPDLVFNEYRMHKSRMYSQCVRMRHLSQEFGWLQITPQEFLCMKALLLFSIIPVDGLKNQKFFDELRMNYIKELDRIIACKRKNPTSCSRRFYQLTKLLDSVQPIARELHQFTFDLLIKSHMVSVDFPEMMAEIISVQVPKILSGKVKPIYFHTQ
How it was run: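 Using human MDA-kb2 cells with an MMTV promoter–luciferase construct (AR and GR response elements), agonist activity is scored under 3.0uM nilutamide (final) co-treatment; 16hr incubation, 37C, luminescence readout via ONE-Glo.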

Measured: Potency

CC1CCC(=O)O1 (stereo not drawn)
not listed: [14] | [15] | [16] | [17] | [18]
inactive: all other assays above

C[C@]12CC[C@H]3[C@@H](CC=C4C[C@@H](O)CC[C@@]43C)[C@@H]1CC[C@@H]2O
not listed: [3] | [4] | [12] | [13] | [16] | [17] | [18]
inactive: all other assays above

CC(C1CC1)C(O)(Cn1cncn1)c1ccc(Cl)cc1 (stereo not drawn)
active: [7] 48.3 µM
not listed: [2] | [8] | [16] | [17] | [18]
inactive: all other assays above

C=CCC1=C(C)[C@@H](OC(=O)[C@@H]2[C@@H](C=C(C)C)C2(C)C)CC1=O
active: [1] 48.6 µM | [7] 27.3 µM | [9] 49 µM
inactive: [16] | [3] | [12] | [13]

C[C@]1(O)CC[C@H]2[C@@H]3CCC4=CC(=O)CC[C@]4(C)[C@@]3(F)[C@@H](O)C[C@@]21C
inactive: [1] | [2] | [3] | [4] | [5] | [15] | [10] | [11]

CCN(CC)c1nc(C)cc(OP(=S)(OC)OC)n1
not listed: [3] | [7] | [14] | [17] | [18]
inactive: all other assays above

CNC(=O)O/N=C(\C)SC
not listed: [2] | [16] | [17] | [18]
inactive: all other assays above

O=C1CN2CCOC2(c2ccccc2Cl)c2cc(Cl)ccc2N1 (stereo not drawn)
not listed: [7] | [12] | [13] | [14] | [18]
inactive: all other assays above

CCC(=O)C(CCN(C)C)(c1ccccc1)c1ccccc1
not listed: [3] | [4] | [11] | [14]
inactive: all other assays above

CCCSC(=O)N(CCC)CCC
not listed: [2] | [5] | [7] | [14] | [16] | [18]
inactive: all other assays above

CC(Oc1ccc(Oc2ncc(C(F)(F)F)cc2Cl)cc1)C(=O)O (stereo not drawn)
active: [17] 17.2 µM | [15] 7.7 µM
not listed: [2] | [7] | [8] | [12] | [13] | [14]
inactive: all other assays above

CC1(C)CON(Cc2ccccc2Cl)C1=O
not listed: [7] | [11] | [14] | [18]
inactive: all other assays above

[As]#[In]
not listed: [2] | [7] | [16] | [18]
inactive: all other assays above

CN1C[C@@H](NS(=O)(=O)N(C)C)C[C@@H]2c3cccc4c3c(cn4C)C[C@H]21
not listed: [14] | [16] | [17] | [18]
inactive: all other assays above

COC(=O)c1ccccc1S(=O)(=O)NC(=O)N(C)c1nc(C)nc(OC)n1
not listed: [3] | [4] | [14] | [18]
inactive: all other assays above

ClC(Cl)Br
not listed: [5] | [9] | [11] | [14] | [18]
inactive: all other assays above

CN1CCC(N(Cc2ccccc2)c2ccccc2)CC1
active: [17] 13.3 µM
not listed: [2] | [14] | [18]
inactive: all other assays above

CCN(CC)CCOC(=O)C(C)(c1ccccc1)c1ccccc1
not listed: [5] | [14] | [16] | [18]
inactive: all other assays above
